# PubChem BioAssay (EPA / NIEHS)
# Where “and” joins values, the source holds several entries; their conditions need not be identical. Identical values can stand only once. Results filed as inconclusive are left out. The source holds several records for some structures; these can differ, active in one and inactive in another. Calls of active or inactive are those of the source. How the source made its calls, unless noted: active means hit-call score of the fitted dose curve at least 0.9, where 1 is the maximum; inactive means score below 0.9.
# Assays:
# [1] = ACEA_ER_80hr: ACEA Biosciences xCELLigence Real-Time Cell Analysis on Estrogen Receptor Agonism for Proliferation (AID 2282667; active means hit-call score of the fitted dose curve at least 0.9, where 1 is the maximum); settings: T47D proliferation, impedance (xCELLigence), 80 h
# Summary of the method: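 T-47D cells monitored by electrical impedance (xCELLigence) with compound present throughout; 80 h timepoint, positive-direction fitting versus DMSO. Eight-point 1:4 dilutions from 100 uM final, duplicate plates.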
# [2] = target: CCAAT/enhancer-binding protein beta (Homo sapiens) (UniProt P17676); assay: ATG_C_EBP_CIS: Attagene CIS-FACTORIAL HepG2 Assay for human CCAAT/Enhancer Binding Protein (C/EBP) beta (AID 2282927); settings: HepG2 Attagene cis-factorial transcription factor reporter; actives raise or lower the signal
# Chain of CCAAT/enhancer-binding protein beta (Homo sapiens) (P17676 whole entry, looked up): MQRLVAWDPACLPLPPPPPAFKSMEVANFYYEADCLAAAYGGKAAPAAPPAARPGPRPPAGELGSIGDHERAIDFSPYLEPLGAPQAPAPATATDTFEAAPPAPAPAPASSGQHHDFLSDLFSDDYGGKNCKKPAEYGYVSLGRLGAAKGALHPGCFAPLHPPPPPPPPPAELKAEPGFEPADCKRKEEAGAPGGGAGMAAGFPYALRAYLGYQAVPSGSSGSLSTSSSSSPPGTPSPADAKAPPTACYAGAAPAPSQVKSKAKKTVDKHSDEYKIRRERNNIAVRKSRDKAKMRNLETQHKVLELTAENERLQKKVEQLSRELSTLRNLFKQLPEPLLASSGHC
# Summary of the method: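 HepG2, transient MRTU transfection, 24 h treatment. RT-PCR plus CE fluorescence; DMSO negative control, bidirectional fit.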
# [3] = ATG_CMV_CIS: Attagene CIS-FACTORIAL HepG2 Assay for human CMV (Internal Marker) (AID 2282928); settings: HepG2 CMV promoter reporter, transcription factor profiling; actives raise or lower the signal;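 further: endpoint acts as a background internal control marker rather than a target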
# Summary of the method: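 Bidirectional fits against DMSO are applied to reporter mRNA, read by RT-PCR with capillary electrophoresis, from HepG2 cells exposed 24 h. The endpoint serves as an internal CMV background marker within the cis-factorial reporter panel.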
# [4] = ATG_DR4_LXR_CIS: Attagene CIS-FACTORIAL HepG2 Assay for human Liver X Receptor (LXR), DR4 submotif (AID 2282929); settings: HepG2 Attagene DR4 cis-reporter, mRNA transcription; actives raise or lower the signal
# Summary of the method: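 Total RNA from 24 h-treated, MRTU-transfected HepG2 cells underwent reverse transcription, PCR, fluorescent primer extension and restriction digestion before capillary electrophoresis. Both increases and decreases in reporter signal were fitted against DMSO.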
# [5] = target: Aryl hydrocarbon receptor (Homo sapiens) (UniProt P35869); assay: ATG_Ahr_CIS: Attagene CIS-FACTORIAL HepG2 Assay for human Aryl Hydrocarbon Receptor (Ahr) (AID 2282930); settings: HepG2 AhR cis-factorial reporter transcription; actives raise or lower the signal
# Chain of Aryl hydrocarbon receptor (Homo sapiens) (P35869 whole entry, looked up): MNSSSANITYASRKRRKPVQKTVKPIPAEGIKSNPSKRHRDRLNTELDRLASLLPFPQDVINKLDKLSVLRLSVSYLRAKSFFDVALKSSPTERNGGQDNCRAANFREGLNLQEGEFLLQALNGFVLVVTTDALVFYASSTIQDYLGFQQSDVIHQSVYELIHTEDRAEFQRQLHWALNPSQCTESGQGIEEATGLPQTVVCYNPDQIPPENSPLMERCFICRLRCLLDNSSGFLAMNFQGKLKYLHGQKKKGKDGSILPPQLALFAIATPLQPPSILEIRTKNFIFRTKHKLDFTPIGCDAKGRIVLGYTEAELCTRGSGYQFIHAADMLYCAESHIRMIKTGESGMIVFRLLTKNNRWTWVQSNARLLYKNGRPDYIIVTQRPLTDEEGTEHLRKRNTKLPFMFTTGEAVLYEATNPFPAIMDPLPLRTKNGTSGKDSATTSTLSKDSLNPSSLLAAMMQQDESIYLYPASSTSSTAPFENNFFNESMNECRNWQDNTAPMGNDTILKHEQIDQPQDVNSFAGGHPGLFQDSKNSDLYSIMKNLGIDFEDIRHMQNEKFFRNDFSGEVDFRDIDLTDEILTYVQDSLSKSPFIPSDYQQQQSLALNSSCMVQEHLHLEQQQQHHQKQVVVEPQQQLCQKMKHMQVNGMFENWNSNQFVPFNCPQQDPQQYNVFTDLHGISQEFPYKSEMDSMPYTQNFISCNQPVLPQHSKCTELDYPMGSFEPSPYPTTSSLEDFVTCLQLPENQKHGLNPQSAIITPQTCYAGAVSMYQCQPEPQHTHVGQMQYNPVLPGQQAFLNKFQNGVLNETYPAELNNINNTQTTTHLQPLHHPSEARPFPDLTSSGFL
# Summary of the method: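 Endogenous factor activity is tracked through cis-promoter reporter units transfected into HepG2 cells. Transcript levels at 24 h are read by fluorescent RT-PCR and capillary electrophoresis, with activity in either direction scored relative to DMSO.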
# [6] = ATG_AP_1_CIS: Attagene CIS-FACTORIAL HepG2 Assay for human Activator Protein 1 (AP-1) (AID 2282931); settings: HepG2 Attagene cis-factorial AP-1 reporter mRNA; actives raise or lower the signal
# Summary of the method: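 HepG2, transient cis-reporter transfection; 24 h; readout RT-PCR/CE fluorescence; DMSO baseline, gain and loss fitted.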
# [7] = ATG_AP_2_CIS: Attagene CIS-FACTORIAL HepG2 Assay for human Activator Protein 2 (AP-2) (AID 2282932); settings: HepG2 AP-2 cis-reporter, Attagene transcription factor profiling; actives raise or lower the signal
# Summary of the method: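 Read-out: fluorescent reporter mRNA via RT-PCR and capillary electrophoresis, 24 h post-dose in transiently transfected HepG2. Endogenous factors drive cis-promoter reporters; gain or loss of signal fitted bidirectionally against DMSO.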
# [8] = ATG_BRE_CIS: Attagene CIS-FACTORIAL HepG2 Assay for human Bone Morphogenetic Protein (BMP) Response Element (BRE) (AID 2282933); settings: HepG2 BMP response element reporter, Attagene transcription factor profiling; actives raise or lower the signal
# Summary of the method: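 HepG2 cells transiently transfected with CIS reporter units (endogenous TF activity, BMP response element), dosed 24 h. Reporter mRNA quantified by RT-PCR, fluorescent labelling and capillary electrophoresis; bidirectional fit vs DMSO baseline.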
# [9] = target: Retinoic acid receptor alpha (Homo sapiens) (UniProt P10276); assay: ATG_DR5_RAR_CIS: Attagene CIS-FACTORIAL HepG2 Assay for human Retinoic Acid Receptor Alpha (RARE), DR5 submotif (AID 2282934); settings: HepG2 Attagene cis-factorial RARE DR5 reporter, mRNA; actives raise or lower the signal;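 on AC50: reporter responds to endogenous RAR alpha beta and gamma in HepG2 not RARA alone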
# Chain of Retinoic acid receptor alpha (Homo sapiens) (P10276 whole entry, looked up): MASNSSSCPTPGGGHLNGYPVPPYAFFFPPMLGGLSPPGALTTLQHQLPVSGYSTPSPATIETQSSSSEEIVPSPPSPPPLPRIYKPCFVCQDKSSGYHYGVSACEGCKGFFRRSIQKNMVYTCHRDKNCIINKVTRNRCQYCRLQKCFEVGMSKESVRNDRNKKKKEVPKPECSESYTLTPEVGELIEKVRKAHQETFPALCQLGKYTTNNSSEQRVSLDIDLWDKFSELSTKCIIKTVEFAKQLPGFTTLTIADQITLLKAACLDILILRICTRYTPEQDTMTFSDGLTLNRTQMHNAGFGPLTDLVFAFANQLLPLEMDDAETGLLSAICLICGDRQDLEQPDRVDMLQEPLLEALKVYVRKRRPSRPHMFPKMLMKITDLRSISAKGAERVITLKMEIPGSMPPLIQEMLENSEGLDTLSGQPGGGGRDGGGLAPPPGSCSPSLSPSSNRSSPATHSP
# Summary of the method: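 After 24 h of chemical exposure, transiently transfected HepG2 cells were lysed for total RNA; the DR5-regulated reporter transcript was quantified via RT-PCR and capillary electrophoresis, with activity fitted bidirectionally against DMSO.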
# [10] = ATG_CRE_CIS: Attagene CIS-FACTORIAL HepG2 Assay for human cAMP Responsive Element (CRE) binding protein 3 (AID 2282926); settings: HepG2 CRE cis-reporter, Attagene multiplexed mRNA; actives raise or lower the signal
# Summary of the method: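 Induced reporter mRNA from a CRE cis element, measured in HepG2 among many multiplexed units at 24 h. Detection used RT-PCR plus capillary electrophoresis of fluorescent fragments; DMSO served as negative control.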
SMILES,outcome [1],outcome [2],outcome [3],outcome [4],outcome [5],outcome [6],outcome [7],outcome [8],outcome [9],AC50 [3],AC50 [8],AC50 [2],AC50 [4],AC50 [6],AC50 [9],outcome [10],AC50 [5],AC50 [7]
Nc1ccc(S(=O)(=O)Nc2nccs2)cc1,inactive,inactive,inactive,inactive,inactive,inactive,inactive,inactive,inactive,,,,,,,,,
CCN(CC)c1ccc2c(C)cc(=O)oc2c1,inactive,inactive,,inactive,inactive,inactive,inactive,,inactive,26.5 µM (active),143 µM (active),,,,,,,
C=CC(=O)OCC(F)(F)C(F)(F)C(F)(F)C(F)(F)COC(=O)C=C,inactive,,,,inactive,,inactive,inactive,,58.1 µM (active),,50 µM (active),31.3 µM (active),50 µM (active),60.6 µM (active),,,
[Co],inactive,inactive,inactive,inactive,inactive,inactive,inactive,inactive,inactive,,,,,,,,,
O=C(O)C(F)(F)C(F)(F)C(F)(F)C(F)(F)C(F)(F)C(F)(F)C(F)(F)C(F)(F)C(F)(F)C(F)(F)C(F)(F)C(F)(F)F,,inactive,inactive,inactive,inactive,inactive,inactive,inactive,inactive,,,,,,,inactive,,
CCCCCCCCC(F)(F)C(F)(F)C(F)(F)C(F)(F)C(F)(F)C(F)(F)F,inactive,inactive,inactive,inactive,inactive,inactive,inactive,inactive,inactive,,,,,,,,,
CC(C)(C)c1ccc(OC2CCCCC2O)cc1 (centres undefined),inactive,inactive,,inactive,inactive,,inactive,,inactive,48.8 µM (active),42.4 µM (active),,,24.5 µM (active),,,,
CC(C)c1ccccc1N,inactive,inactive,inactive,inactive,inactive,inactive,inactive,inactive,inactive,,,,,,,,,
CC/C=C\CCOC(C)=O,,inactive,inactive,inactive,inactive,inactive,inactive,inactive,inactive,,,,,,,inactive,,
CCCCCCS,inactive,inactive,inactive,inactive,inactive,inactive,inactive,inactive,inactive,,,,,,,,,
Nc1ccc(Oc2cccc(Oc3ccc(N)cc3)c2)cc1,inactive,inactive,,,inactive,inactive,inactive,inactive,inactive,45.1 µM (active),,,25.4 µM (active),,,,,
O=C(O)C(F)(OC(F)(F)C(F)(OC(F)(F)C(F)(OC(F)(F)C(F)(F)C(F)(F)F)C(F)(F)F)C(F)(F)F)C(F)(F)F (centres undefined),inactive,inactive,inactive,inactive,inactive,inactive,inactive,inactive,inactive,,,,,,,inactive,,
CC(Cc1ccc(O)c(O)c1)C(C)Cc1ccc(O)c(O)c1 (centres undefined),inactive,inactive,inactive,inactive,inactive,inactive,inactive,inactive,inactive,,,,,,,,,
OCC(F)(F)C(F)(F)C(F)(F)C(F)F,inactive,inactive,inactive,inactive,inactive,inactive,inactive,inactive,inactive,,,,,,,,,
O=S(=O)(O)C(F)(F)C(F)(F)C(F)(F)C(F)(F)C(F)(F)C(F)(F)C(F)(F)F,,,inactive,inactive,inactive,inactive,inactive,inactive,inactive,,100 µM (active),70.3 µM (active) and 50 µM (active),29.7 µM (active),100 µM (active),,inactive,,
CCCCOc1ccc(N)cc1,inactive,inactive,inactive,inactive,inactive,inactive,inactive,inactive,inactive,,,,,,,,,
COC(OC(C)=O)c1ccccc1 (centres undefined),inactive,inactive,inactive,inactive,inactive,inactive,inactive,inactive,inactive,,,,,,,,,
O=C(O)C(F)(F)C(F)(F)C(F)(F)C(F)(F)C(F)(F)C(F)(F)C(F)(F)C(F)(F)C(F)(F)C(F)(F)C(F)(F)C(F)(F)C(F)(F)F,inactive,inactive,inactive,inactive,inactive,,inactive,inactive,inactive,,,,,42.8 µM (active),,,,
OCCCC(F)(F)C(F)(F)C(F)(F)F,inactive,inactive,inactive,inactive,inactive,inactive,inactive,inactive,inactive,,,,,,,,,
CCC(=O)OCCc1ccccc1,,inactive,inactive,inactive,inactive,inactive,inactive,inactive,inactive,,,,,,,inactive,,
Cc1ccc(S(=O)(=O)NCl)cc1,,inactive,inactive,inactive,,inactive,inactive,inactive,,,,,,,,inactive,66.9 µM (active) and 61.9 µM (active),
CCCCCCCCCCCCCCCC[N+](C)(C)Cc1ccccc1,inactive,inactive,,,inactive,inactive,,inactive,inactive,44.8 µM (active),,,24.9 µM (active),,,,,51.9 µM (active)
O[Si](c1ccccc1)(c1ccccc1)c1ccccc1,inactive,inactive,inactive,,inactive,,inactive,,inactive,,32.3 µM (active),,9.89 µM (active),100 µM (active),,,,
CCCCNc1ccccc1,inactive,inactive,inactive,inactive,inactive,inactive,inactive,inactive,inactive,,,,,,,,,
